Reference: PubChem BioAssay AID1159580 (chemical genetic matrix, 2015)
Out of some 5,500 compounds screened, about 2,000 (36%) were called active. Roughly 18% stayed inconclusive and do not appear here. Cut-off read from the data, not from the text of the source: active = normalized growth mostly below about 0.91 (no sharp cut-off); inconclusive = no clear call, values can overlap the other calls; inactive = mostly above about 0.92. This is one part of the list.

Assay: chemical genetic growth profiling, strain panel (AID 1159580);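 note: tested at 20 µM; growth read once vehicle control cultures reached saturation at 30 °C; 1 = growth at the plate median or of vehicle wells; lower values mean less growth of the strain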
Details: S. cerevisiae deletion strains, growth OD

Measured: normalized growth

COC(OC)c1ccc(C#N)c(=S)[nH]1
inactive: locus YAL013W, strain DEP1, stronger effect = lower value 1.01 | locus YBR229C, strain ROT2, stronger effect = lower value 1.02 | locus YCL061C, strain MRC1, stronger effect = lower value 1.01 | locus YDL101C, strain DUN1, stronger effect = lower value 1 | locus YDL134C, strain PPH21, stronger effect = lower value 1.01 | locus YDR150W, strain NUM1, stronger effect = lower value 0.996 | locus YEL061C, strain CIN8, stronger effect = lower value 1.01 | locus YGR078C, strain PAC10, stronger effect = lower value 0.989 | locus YHR030C, strain SLT2, stronger effect = lower value 1.08 | locus YHR087W, strain rtc3, stronger effect = lower value 1.03 | locus YJL187C, strain SWE1, stronger effect = lower value 0.994 | locus YJR043C, strain POL32, stronger effect = lower value 1.01 | locus YJR075W, strain HOC1, stronger effect = lower value 1 | locus YLR039C, strain RIC1, stronger effect = lower value 1.05 | locus YLR058C, strain SHM2 (second series), stronger effect = lower value 1.01 | locus YLR085C, strain ARP6, stronger effect = lower value 1.16 | locus YLR262C, strain YPT6, stronger effect = lower value 1 | locus YML094W, strain GIM5, stronger effect = lower value 1.04 | locus YMR219W, strain ESC1, stronger effect = lower value 1.01 | locus YMR263W, strain SAP30, stronger effect = lower value 1.02 | locus YMR307W, strain GAS1, stronger effect = lower value 1.06 | locus YNL153C, strain GIM3, stronger effect = lower value 1 | locus YNL298W, strain CLA4 (second series), stronger effect = lower value 1.02 | locus YNL322C, strain KRE1, stronger effect = lower value 1.01 | locus YNR030W, strain Alg12, stronger effect = lower value 0.992 | locus YPL055C, strain LGE1, stronger effect = lower value 1.04 | locus YPL241C, strain CIN2, stronger effect = lower value 1.11 | locus YPR135W, strain CTF4, stronger effect = lower value 1.1
